Measurements taken from PubChem BioAssay (EPA / NIEHS).
Results filed as inconclusive are left out. Calls of active or inactive are those of the source. The calls were made as follows, unless noted: active = hit-call score of the fitted dose curve at least 0.9, where 1 is the maximum; inactive = score below 0.9.

Columns and labels:
[1] = CCTE_Shafer_MEA_dev_interburst_interval_mean: CCTE's Neural Network Formation Assay for Mean Interburst Interval, Shafer Lab (AID 2284046);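 also: well-mean interburst interval of bursting electrodes as AUC over four recording days; curve fitted for decrease in interburst interval relative to DMSO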
Summary of the method: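 Rat cortical neurons, 1.5 x 10^5 cells/well, 48-well MEA; compound from day 0 through DIV 12, media and treatment renewed DIV 5/9. Recordings DIV 5, 7, 9, 12; well-mean interburst interval → trapezoidal AUC, loss direction vs DMSO.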

[2] = CCTE_Shafer_MEA_dev_inter_network_spike_interval_mean: CCTE's Neural Network Formation Assay for Mean Inter-network Spike Interval, Shafer Lab (AID 2284047);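 also: potency for a decrease in mean inter-network spike interval below DMSO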
Summary of the method: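 Primary rat cortical neurons on PEI-coated 48-well MEAs (16 electrodes/well) were exposed from plating day 0 to DIV 12, with dosing renewed at DIV 5 and 9. Recordings at DIV 5, 7, 9, 12 were collapsed by trapezoidal AUC, loss-of-signal fit vs DMSO.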

[3] = CCTE_Shafer_MEA_dev_network_spike_number: CCTE's Neural Network Formation Assay for Number of Network Spikes, Shafer Lab (AID 2284048);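 also: synchronized bursts across electrodes counted on days 5 7 9 12 and integrated as AUC; fit as a loss of signal meaning fewer network spikes than DMSO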
Summary of the method: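 Primary rat cortical neurons were seeded at 1.5 x 10^5 cells/well on PEI-coated 16-electrode MEA wells with laminin, exposed from plating day 0, compound renewed at DIV 5 and 9. Network spikes were recorded on days 5, 7, 9, 12 and summarized as trapezoidal AUC versus DMSO.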

[4] = CCTE_Shafer_MEA_dev_network_spike_peak: CCTE's Neural Network Formation Assay for Mean Number of Electrodes in Network Spike, Shafer Lab (AID 2284049);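 also: fitted for loss of signal meaning fewer electrodes in network spikes than DMSO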
Summary of the method: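 Continuous 12-day exposure of rat cortical cultures, starting at plating, on MEA plates. Endpoint: electrodes participating in network-spike peaks, AUC across DIV 5–12, DMSO as negative control.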

[5] = CCTE_Shafer_MEA_dev_spike_duration_mean: CCTE's Neural Network Formation Assay for Mean Spike Duration, Shafer Lab (AID 2284051);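 also: mean network spike duration pooled as area under curve over DIV 5 to 12 recordings; potency for a decrease in mean network spike duration versus DMSO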
Summary of the method: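 Rat cortical primary cultures, 48-well MEA (16 electrodes/well); compound from plating, renewed DIV 5, 9. Network spike duration (AxIS adaptive detector) recorded DIV 5/7/9/12, combined as trapezoidal AUC; loss direction vs DMSO.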

[6] = CCTE_Shafer_MEA_dev_network_spike_duration_std: CCTE's Neural Network Formation Assay for Standard Deviation of Network Spike Duration, Shafer Lab (AID 2284052);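 also: area under curve of spike duration SD across recording days 5 to 12; hits are decreases in network spike duration SD versus DMSO vehicle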
Summary of the method: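 Rat cortical cultures, 1.5 x 10^5 cells/well, exposed continuously from plating to DIV 12 with media/compound renewal at DIV 5, 9. Spontaneous activity recorded DIV 5/7/9/12, AxIS adaptive spike detector; AUC across days; negative direction vs DMSO.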

[7] = CCTE_Shafer_MEA_dev_per_network_spike_spike_number_mean: CCTE's Neural Network Formation Assay for Mean Number of Spikes in a Network Spike, Shafer Lab (AID 2284053);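 also: fitted as decrease in spikes per network spike relative to DMSO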
Summary of the method: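 Rat cortical primary cultures on 48-well MEA; compound from day 0, re-dosed with full media change DIV 5, 9. Recorded DIV 5, 7, 9, 12; spikes in 0.05 s window at network-spike peak ÷ total network spikes; AUC; loss vs DMSO.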

[8] = CCTE_Shafer_MEA_dev_per_network_spike_spike_percent: CCTE's Neural Network Formation Assay for Percent of Spikes in a Network Spike, Shafer Lab (AID 2284054)
Summary of the method: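 Primary rat cortical neurons on 16-electrode MEA wells (PEI-coated, laminin at plating), exposed from day 0 with renewal at DIV 5 and 9; spikes within 0.05 s of network-spike peaks over total spikes, AUC across days 5, 7, 9, 12.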

[9] = CCTE_Shafer_MEA_dev_LDH: CCTE's Lactate Dehydrogenase Assay for Cytotoxicity in the Neural Network Formation Assay, Shafer Lab (AID 2284068; active = hit-call score of the fitted dose curve at least 0.9, where 1 is the maximum;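 also: exposure for twelve days from plating with re-dosing on DIV 5 and 9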)
Summary of the method: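 Rat cortical primary neurons, MEA culture; dosing day 0–12, full medium plus compound exchange DIV 5, 9. Read-out: LDH enzyme activity, spectrophotometric. DMSO = negative control/baseline; signal loss → cytotoxicity.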

[10] = CCTE_Shafer_MEA_dev_AB: CCTE's Alamar Blue Assay for Cytotoxicity in the Neural Network Formation Assay, Shafer Lab (AID 2284083; active = hit-call score of the fitted dose curve at least 0.9, where 1 is the maximum;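 also: resazurin reduction fluorescence as viability of cultured neurons; twelve days of exposure from plating with re-dosing on DIV 5 and 9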)
Summary of the method: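 Rat cortical primary cultures, 1.5 x 10^5 cells/well on MEA; continuous compound exposure over 12 days of network development, re-dosed with full medium change DIV 5 and 9. Alamar Blue fluorescence; loss of signal = cytotoxicity vs DMSO baseline.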

[11] = CCTE_Shafer_MEA_dev_mutual_information_norm: CCTE's Neural Network Formation Assay for Mutual Information Normalization, Shafer Lab (AID 2284091);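 also: mutual information between electrodes summarised as area under curve across four recording days; potency is for a decrease in mutual information relative to DMSO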
Summary of the method: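 Rat cortical cultures, 48-well MEA, continuous exposure DIV 0–12 with full media/compound change DIV 5 and 9. Readout: inter-electrode mutual information, AxIS adaptive spike detection; AUC across DIV 5/7/9/12 recordings; DMSO baseline, negative fitting direction.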

[12] = CCTE_Shafer_MEA_dev_correlation_coefficient_mean: CCTE's Neural Network Formation Assay for Mean Correlation Coefficient, Shafer Lab (AID 2284093);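 also: well mean pairwise spike train correlation integrated as AUC over recording days 5 to 12; potency fitted for loss of correlation relative to DMSO vehicle wells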
Summary of the method: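 Rat cortical cultures, 1.5 x 10^5 cells/well, dosed from day 0 for 12 days. Spontaneous spikes recorded DIV 5/7/9/12; electrode-pair correlation coefficients averaged, AUC taken. Fit in loss direction vs DMSO.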

[13] = UKN2_HCS_IMR90_neural_migration: University of Konstanz (UKN) Leist Lab Neural Crest Cell Migration Assay in human induced IMR90 Pluripotent Stem Cells (UKN2) (AID 2284204); settings: actives raise or lower the signal
Summary of the method: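 iPSC-derived IMR90 neural crest cells on PLO/laminin/fibronectin were seeded around silicone stoppers; after stopper removal, migration in N2-S medium with EGF and FGF ran 24 h before 24 h chemical exposure. Calcein-AM/Hoechst high-content imaging; bidirectional fit versus DMSO.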

[14] = IUF_NPC1b_proliferation_BrdU_72hr: Leibniz Research Institute for Environmental Medicine (IUF) 72-hour Neural Progenitor Cell Bromodeoxyuridine (BrdU) Proliferation Assay (NPC1b) (AID 2284207)
Summary of the method: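 hNPC spheres (primary, GW 16-19 fetal cortex), single sphere/well, EGF+FGF medium; 72 h compound, no renewal; BrdU pulse last 16 h; luminescent ELISA; activity vs DMSO baseline; growth-factor withdrawal as positive control.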

[15] = IUF_NPC1a_proliferation_area_72hr: Leibniz Research Institute for Environmental Medicine (IUF) 72-hour Neural Progenitor Cell Proliferation Area Assay (NPC1a) (AID 2284208)
Summary of the method: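 Single 0.25–0.35 mm human fetal neural progenitor spheres in proliferation medium with EGF and FGF, exposed 72 h from plating without renewal at 37C, pH 7.2-7.6. Sphere area growth measured by automated phase-contrast imaging, relative to DMSO.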

Cc1c(O)cccc1C(=O)N[C@@H](CSc1ccccc1)[C@H](O)CN1C[C@H]2CCCC[C@H]2C[C@H]1C(=O)NC(C)(C)C
AC50 [1]: 1510 nM (active) | AC50 [2]: 1090 nM (active) | AC50 [3]: 1560 nM (active) | AC50 [4]: 1260 nM (active) | AC50 [5]: 559 nM (active) | AC50 [6]: 1270 nM (active) | AC50 [7]: 1190 nM (active) | AC50 [8]: 6350 nM (active) | AC50 [9]: 7060 nM (active) | AC50 [10]: 10100 nM (active) | AC50 [11]: 772 nM (active) | AC50 [12]: 1780 nM (active) | outcome [13]: inactive | AC50 [14]: 8000 nM (active) | AC50 [15]: 25000 nM (active)
